PubChem BioAssay (Tox21)
Results filed as inconclusive are left out. Active and inactive are the calls of the source. Unless noted, calls come from the whole dose curve; as a rule, active = well fitted curve in the direction sought with a large enough effect in the repeat runs; inconclusive = weak or mixed curves; inactive = no such curve, though single readings can be large; an effect the other way counts as inactive or inconclusive.

What was measured:
[1] = qHTS assay to identify small molecule antagonists of the peroxisome proliferator-activated receptor gamma (PPARg) signaling pathway - cell viability counter screen (AID 743194); note: nearly all actives have a fitted effect of over 55% in size; note: potency is the fitted concentration of half-maximal effect
Method in brief: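 Cytotoxicity counter screen in PPARg-bla HEK293H cells, same wells as reporter assay. Compounds plus 50 nM rosiglitazone (final) for 17 h at 37 C, then viability read by CellTiter-Glo luminescence.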

[2] = qHTS assay for small molecule agonists of the antioxidant response element (ARE) signaling pathway - cell viability counter screen (AID 743203; calls by dose curve; note: nearly all actives have a fitted effect of over 55% in size; note: potency is the fitted concentration of half-maximal effect)
Method in brief: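 Following 16 hrs of compound treatment at 37C, HepG2 cells with an ARE-controlled beta-lactamase gene were lysed with CellTiter-Glo. Luminescence was read after 30 min at room temperature.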

[3] = qHTS assay to identify small molecule agonists of the peroxisome proliferator-activated receptor delta (PPARd) signaling pathway - cell viability counter screen (AID 743211); note: nearly all actives have a fitted effect of over 55% in size; note: potency is the fitted concentration of half-maximal effect
Method in brief: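 Multiplexed format: after the 2 h room-temperature LiveBLAzer B/G FRET step, CellTiter-Glo was added to the same wells. Luminescence after 30 min gave cell viability; compound exposure was 17 h at 37C.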

[4] = qHTS assay to identify small molecule antagonists of the peroxisome proliferator-activated receptor delta (PPARd) signaling pathway - cell viability counter screen (AID 743213); note: nearly all actives have a fitted effect of over 50% in size; note: potency is the fitted concentration of half-maximal effect
Method in brief: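 HEK293H PPARd UAS-bla cells, 5 h pre-incubation, compound + L165041 300 nM final, 17 h 37 C; B/G FRET substrate 2 h RT; then CellTiter-Glo 30 min RT, luminescence.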

[5] = molecular target: Bile acid receptor (Homo sapiens) (UniProt Q96RI1); assay: qHTS assay to identify small molecule agonists of the farnesoid-X-receptor (FXR) signaling pathway (AID 743220; active = well fitted activation curve with a large enough effect in the signal ratio in the repeat runs, not every such curve was filed as active; the % refers to the signal ratio; note: potency is the fitted concentration of half-maximal effect)
Bile acid receptor (Homo sapiens), sequence (Q96RI1 whole entry, looked up): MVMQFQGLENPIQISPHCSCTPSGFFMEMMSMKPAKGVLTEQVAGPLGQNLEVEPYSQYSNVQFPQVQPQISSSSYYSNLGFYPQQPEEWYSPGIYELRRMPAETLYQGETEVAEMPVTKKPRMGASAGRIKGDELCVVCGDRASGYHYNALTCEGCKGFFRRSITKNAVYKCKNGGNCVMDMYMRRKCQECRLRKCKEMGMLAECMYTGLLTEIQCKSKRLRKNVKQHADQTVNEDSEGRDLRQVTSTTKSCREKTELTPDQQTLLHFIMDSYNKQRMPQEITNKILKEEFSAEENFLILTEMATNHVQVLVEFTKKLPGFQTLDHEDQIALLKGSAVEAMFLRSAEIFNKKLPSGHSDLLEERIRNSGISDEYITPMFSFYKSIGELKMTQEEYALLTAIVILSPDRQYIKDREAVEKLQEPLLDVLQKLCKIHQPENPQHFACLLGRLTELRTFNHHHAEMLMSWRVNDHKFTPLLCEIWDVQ
Method in brief: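 Beta-lactamase reporter under UAS control in GeneBLAzer FXR HEK 293T cells (5000/well) measured with LiveBLAzer FRET substrate after 2 h at room temperature. Compound exposure lasted 16 h at 37C.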

[6] = molecular target: Vitamin D3 receptor (Homo sapiens) (UniProt P11473); assay: qHTS assay to identify small molecule agonists of the vitamin D receptor (VDR) signaling pathway (AID 743222; calls by dose curve; note: potency is the fitted concentration of half-maximal effect)
Vitamin D3 receptor (Homo sapiens), sequence (P11473 whole entry, looked up): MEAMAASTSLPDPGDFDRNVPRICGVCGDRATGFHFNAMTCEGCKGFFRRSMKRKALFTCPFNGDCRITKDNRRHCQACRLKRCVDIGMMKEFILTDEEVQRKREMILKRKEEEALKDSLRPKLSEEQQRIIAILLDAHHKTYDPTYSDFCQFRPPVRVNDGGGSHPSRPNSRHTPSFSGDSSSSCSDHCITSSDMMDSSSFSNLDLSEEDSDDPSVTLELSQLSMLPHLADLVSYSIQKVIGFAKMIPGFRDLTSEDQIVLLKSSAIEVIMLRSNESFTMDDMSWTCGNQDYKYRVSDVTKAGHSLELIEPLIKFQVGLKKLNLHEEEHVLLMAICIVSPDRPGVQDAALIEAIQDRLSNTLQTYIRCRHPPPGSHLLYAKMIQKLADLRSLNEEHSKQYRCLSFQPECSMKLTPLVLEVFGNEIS
Method in brief: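 In VDR-bla cells, compound-induced beta-lactamase expression is quantified by FRET substrate fluorescence. Treatment lasts 16 h at 37C; substrate develops 2 h at room temperature.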

[7] = qHTS assay to identify small molecule that activate the aryl hydrocarbon receptor (AhR) signaling pathway - cell viability counter screen (AID 743086); note: nearly all actives have a fitted effect of over 45% in size; note: potency is the fitted concentration of half-maximal effect
Method in brief: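 HepG2-AhR-luc (HG2L7.5c1) cells, 4000/well, treated 24 h at 37 C with compound; viability measured as CellTiter-Fluor fluorescence after 30 min in the same wells as the luciferase read.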

[8] = molecular target: Peroxisome proliferator-activated receptor gamma (Homo sapiens) (UniProt P37231); assay: qHTS assay to identify small molecule agonists of the peroxisome proliferator-activated receptor gamma (PPARg) signaling pathway (AID 743094; active = well fitted activation curve with a large enough effect in the signal ratio in the repeat runs, not every such curve was filed as active; the % refers to the signal ratio)
Peroxisome proliferator-activated receptor gamma (Homo sapiens), sequence (P37231 whole entry, looked up): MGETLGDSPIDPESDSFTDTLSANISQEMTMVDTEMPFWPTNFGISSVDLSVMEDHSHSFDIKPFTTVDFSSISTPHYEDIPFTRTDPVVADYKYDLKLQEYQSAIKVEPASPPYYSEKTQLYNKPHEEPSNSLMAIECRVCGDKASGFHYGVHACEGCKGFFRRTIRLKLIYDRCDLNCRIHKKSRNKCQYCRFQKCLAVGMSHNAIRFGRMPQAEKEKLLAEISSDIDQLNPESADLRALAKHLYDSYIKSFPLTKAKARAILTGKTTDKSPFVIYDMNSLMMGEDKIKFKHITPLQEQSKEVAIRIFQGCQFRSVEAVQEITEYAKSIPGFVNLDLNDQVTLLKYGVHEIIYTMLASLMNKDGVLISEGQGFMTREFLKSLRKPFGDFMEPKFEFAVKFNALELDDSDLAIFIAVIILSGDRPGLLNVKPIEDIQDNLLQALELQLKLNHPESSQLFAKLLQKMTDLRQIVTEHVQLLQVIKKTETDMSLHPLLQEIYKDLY
Method in brief: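 Compounds dissolved in DMSO were added to PPARg UAS-bla HEK293H cells for 17 h at 37C, and reporter expression was quantified by fluorescence intensity after 1 h with LiveBLAzer B/G FRET substrate.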

[9] = molecular target: Peroxisome proliferator-activated receptor gamma (Homo sapiens) (UniProt P37231); assay: qHTS assay to identify small molecule antagonists of the peroxisome proliferator-activated receptor gamma (PPARg) signaling pathway (AID 743191; calls by dose curve; note: nearly all actives have a fitted effect of over 30% in size; note: potency is the fitted concentration of half-maximal effect)
Method in brief: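 GeneBLAzer PPARg UAS-bla HEK293H cells, 5 h post-plating, exposed to compounds 17 h at 37C. LiveBLAzer B/G FRET substrate added for 1 h at room temperature; beta-lactamase reporter read by fluorescence intensity.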

[10] = qHTS assay for small molecule agonists of the antioxidant response element (ARE) signaling pathway (AID 743202; active = well fitted activation curve with a large enough effect in the signal ratio in the repeat runs, not every such curve was filed as active; the % refers to the signal ratio; note: potency is the fitted concentration of half-maximal effect)
Method in brief: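 Agonist mode reporter screen: HepG2 cells with ARE-controlled beta-lactamase are incubated with test compounds for 16 h at 37 C, and beta-lactamase activity is measured as fluorescence of cleaved B/G FRET substrate.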

[11] = qHTS assay for small molecule activators of the heat shock response signaling pathway (AID 743210; active = well fitted activation curve with a large enough effect in the signal ratio in the repeat runs, with a control signal flat, not every such curve was filed as active; the % refers to the signal ratio; note: potency is the fitted concentration of half-maximal effect;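 for activation: HeLa cells with beta-lactamase reporter driven by heat shock elements; series mostly up to about 63 µM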)
Method in brief: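 Quantitative high-throughput format using an engineered HeLa line in which heat shock response elements drive beta-lactamase; after 5 h with compound, cells received a B/G FRET substrate and fluorescence was read.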

[12] = molecular target: Peroxisome proliferator-activated receptor delta (Homo sapiens) (UniProt Q03181); assay: qHTS assay to identify small molecule agonists of the peroxisome proliferator-activated receptor delta (PPARd) signaling pathway (AID 743212; calls by dose curve)
Peroxisome proliferator-activated receptor delta (Homo sapiens), sequence (Q03181 whole entry, looked up): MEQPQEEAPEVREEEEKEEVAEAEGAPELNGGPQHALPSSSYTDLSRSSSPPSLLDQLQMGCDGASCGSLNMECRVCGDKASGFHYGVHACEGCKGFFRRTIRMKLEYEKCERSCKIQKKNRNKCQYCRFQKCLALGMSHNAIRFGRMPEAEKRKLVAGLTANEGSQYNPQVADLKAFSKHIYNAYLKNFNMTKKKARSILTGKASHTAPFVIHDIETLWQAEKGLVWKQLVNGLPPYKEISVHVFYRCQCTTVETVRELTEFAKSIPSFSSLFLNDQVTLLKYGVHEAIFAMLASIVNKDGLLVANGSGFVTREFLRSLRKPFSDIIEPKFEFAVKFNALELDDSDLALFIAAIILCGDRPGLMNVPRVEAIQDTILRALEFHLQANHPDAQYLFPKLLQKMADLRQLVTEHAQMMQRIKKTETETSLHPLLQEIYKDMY
Method in brief: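 Quantitative high-throughput agonist screen in a HEK293H beta-lactamase reporter line under UAS control. Compounds in DMSO, at 37 C. Fluorescence read after 2 h with FRET substrate at room temperature.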

[13] = qHTS assay to identify small molecule agonists of the farnesoid-X-receptor (FXR) signaling pathway - cell viability counter screen (AID 743218); note: nearly all actives have a fitted effect of over 45% in size; note: potency is the fitted concentration of half-maximal effect
Method in brief: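 Parallel cytotoxicity test: compound-treated (16 h, 37 C) HEK 293T FXR-bla reporter cells were lysed with CellTiter-Glo and luminescence recorded.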

[14] = molecular target: Vitamin D3 receptor (Homo sapiens) (UniProt P11473); assay: qHTS assay to identify small molecule antagonists of the vitamin D receptor (VDR) signaling pathway (AID 743223; active = well fitted inhibition curve with a large enough effect in the signal ratio in the repeat runs, not every such curve was filed as active; the % refers to the signal ratio)
Method in brief: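 After VDR-bla cells are plated and left 4 h at 37C, DMSO-dissolved compounds and 3 nM (final) calcitriol agonist are added. Incubation continues 16 h at 37C; FRET beta-lactamase substrate then develops 2 h at room temperature.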

[15] = molecular target: Aryl hydrocarbon receptor (Homo sapiens) (UniProt P35869); assay: qHTS assay to identify small molecule that activate the aryl hydrocarbon receptor (AhR) signaling pathway (AID 743085); note: nearly all actives have a fitted effect of over 15% in size; note: potency is the fitted concentration of half-maximal effect;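 for activation: HG2L7.5c1 human HepG2 liver cells with stably integrated DRE-driven firefly reporter; series mostly up to about 70 µM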
Aryl hydrocarbon receptor (Homo sapiens), sequence (P35869 whole entry, looked up): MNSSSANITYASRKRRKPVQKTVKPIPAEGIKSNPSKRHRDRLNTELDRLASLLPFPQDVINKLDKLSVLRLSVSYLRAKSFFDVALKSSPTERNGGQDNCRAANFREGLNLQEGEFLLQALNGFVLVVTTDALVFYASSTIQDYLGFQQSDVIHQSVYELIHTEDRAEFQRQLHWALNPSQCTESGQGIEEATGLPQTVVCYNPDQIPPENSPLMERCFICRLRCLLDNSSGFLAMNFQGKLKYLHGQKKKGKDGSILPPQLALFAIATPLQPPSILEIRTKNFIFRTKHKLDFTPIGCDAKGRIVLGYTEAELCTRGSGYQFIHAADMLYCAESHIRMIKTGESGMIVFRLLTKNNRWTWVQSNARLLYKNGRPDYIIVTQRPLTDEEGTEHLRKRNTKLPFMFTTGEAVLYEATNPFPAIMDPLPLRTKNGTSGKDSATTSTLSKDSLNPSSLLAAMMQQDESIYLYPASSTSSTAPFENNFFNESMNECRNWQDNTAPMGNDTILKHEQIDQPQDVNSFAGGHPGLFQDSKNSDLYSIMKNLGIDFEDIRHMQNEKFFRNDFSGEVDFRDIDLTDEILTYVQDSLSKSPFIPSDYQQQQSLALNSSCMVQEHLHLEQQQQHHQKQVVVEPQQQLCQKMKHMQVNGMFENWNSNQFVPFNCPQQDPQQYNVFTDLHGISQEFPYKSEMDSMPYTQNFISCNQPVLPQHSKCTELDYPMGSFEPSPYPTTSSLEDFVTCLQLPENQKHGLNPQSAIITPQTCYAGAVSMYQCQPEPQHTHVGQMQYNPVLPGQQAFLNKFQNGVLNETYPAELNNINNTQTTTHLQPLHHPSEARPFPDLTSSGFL
Method in brief: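 Reporter assay in engineered HepG2 line HG2L7.5c1, whose plasmid carries twenty dioxin responsive elements upstream of firefly luciferase. Treatment lasted 24 h at 37C; ONE-Glo luminescence gauged induction.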

[16] = qHTS assay to identify small molecule antagonists of the farnesoid-X-receptor (FXR) signaling pathway - cell viability counter screen (AID 743221; active = well fitted cell-killing curve with a large enough effect in the repeat runs, not every such curve was filed as active; note: nearly all actives have a fitted effect of over 50% in size; note: potency is the fitted concentration of half-maximal effect)
Method in brief: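 CellTiter-Glo, 30 min RT, luminescence; same wells as the LiveBLAzer FRET read. Cells: FXR-UAS-bla HEK 293T. Treatment: compound with chenodeoxycholic acid 50 uM final, 16 h at 37 C.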

[17] = qHTS assay for small molecule activators of the heat shock response signaling pathway - cell viability counter screen (AID 743209); note: nearly all actives have a fitted effect of over 50% in size; note: potency is the fitted concentration of half-maximal effect
Method in brief: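 Readout: CellTiter-Glo luminescence, 30 min at room temperature. System: HSE-bla HeLa cells, 1500/well, plated overnight. Treatment: compounds in DMSO, 5 h at 37 C.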

[18] = molecular target: Peroxisome proliferator-activated receptor delta (Homo sapiens) (UniProt Q03181); assay: qHTS assay to identify small molecule antagonists of the peroxisome proliferator-activated receptor delta (PPARd) signaling pathway (AID 743215; active = well fitted inhibition curve with a large enough effect in the signal ratio in the repeat runs, not every such curve was filed as active; the % refers to the signal ratio;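 note: cells stimulated with agonist L165041 at 300 nM final during compound exposure; series mostly up to about 62 µM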)
Method in brief: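 HEK293H UAS-bla, PPARd; agonist L165041 300 nM final with cpd in DMSO; 37 C 17 h; FRET substrate, RT 2 h; fluorescence intensity.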

[19] = molecular target: Bile acid receptor (Homo sapiens) (UniProt Q96RI1); assay: qHTS assay to identify small molecule antagonists of the farnesoid-X-receptor (FXR) signaling pathway (AID 743217; active = well fitted inhibition curve with a large enough effect in the signal ratio in the repeat runs, not every such curve was filed as active; the % refers to the signal ratio)
Method in brief: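 GeneBLAzer FXR-UAS-bla HEK 293T, CDCA-stimulated (50 uM final). Compound treatment 16 h, 37 °C. Detection: beta-lactamase cleavage of B/G FRET substrate, fluorescence.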

Measured: Potency

COC(=O)c1nc(Cl)c(Cl)nc1N
active: [1] 26.6 µM | [2] 23.7 µM | [3] 29.8 µM | [4] 29.8 µM | [5] 29.8 µM | [6] 11.9 µM

CCC1NC(=O)c2cc(S(N)(=O)=O)c(Cl)cc2N1 (stereo not given)
not listed: [5] | [15] | [16] | [17] | [18] | [19]
inactive: all other assays above

Nc1nc2ccc([N+](=O)[O-])cc2s1
inactive: [8] | [2] | [16]
active: [15] 32.5 µM | [10] 9.69 µM

CCOC(=O)c1ccc(O)c(O)c1
not listed: [3] | [5] | [6] | [7] | [8] | [14] | [15] | [19]
inactive: all other assays above

Cc1cc(O)c(C)c(C)c1O
active: [10] 23.7 µM
not listed: [5] | [6] | [7] | [8] | [14] | [15] | [19]
inactive: all other assays above

CC(C)(c1ccccc1)c1ccccc1
not listed: [5] | [7] | [9] | [12] | [13] | [17] | [18] | [19]
inactive: all other assays above

c1ccc2c(c1)CCc1ccccc1N2
not listed: [5] | [14] | [15] | [19]
inactive: all other assays above

CC(=O)c1cc2ccccc2s1
not listed: [1] | [6] | [7] | [8] | [9] | [15] | [18]
inactive: all other assays above

COC(=O)[C@H]1[C@H]2C[C@@H]3c4[nH]c5cc(OC)ccc5c4CCN3C[C@H]2C[C@@H](OC(=O)/C=C/c2ccc(O)c(OC)c2)[C@@H]1OC
inactive: [2] | [17] | [5]
active: [9] 6.68 µM | [3] 8.41 µM | [4] 10.6 µM | [13] 8.41 µM | [16] 18.8 µM

O=C1Cc2cc(Cl)ccc2N1
active: [10] 21.1 µM
not listed: [2] | [3] | [5] | [7] | [8] | [15] | [19]
inactive: all other assays above

CC(CC1c2ccccc2CCc2ccccc21)CN(C)C (stereo not given)
inactive: [2] | [18] | [19] | [13] | [5] | [16]

CC(=O)N/N=C/c1ccc([N+](=O)[O-])o1
inactive: [8] | [1] | [3] | [12] | [4] | [18] | [13] | [16] | [6]

Brc1cc(Br)c(Oc2cc(Br)c(Br)cc2Br)cc1Br
active: [4] 23.9 µM
inactive: [1] | [10] | [2] | [17] | [13] | [16]

CCCCCCCCC(CCCCCC)C(=O)O (stereo not given)
active: [17] 17.4 µM
inactive: [15] | [7] | [10] | [4] | [5] | [6] | [14]

COc1ccccc1NC(=O)c1cc2ccccc2cc1O
active: [15] 3.06 µM | [1] 17.4 µM | [11] 50.9 µM | [4] 43.6 µM
inactive: [8]

CCCCN(CCN(CCCC)C(=O)N1CCOCC1)C(=O)N1CCOCC1
inactive: [1] | [10] | [2] | [17] | [13] | [16] | [14]

CN1CC(=O)N2[C@H](c3ccc4c(c3)OCO4)c3[nH]c4ccccc4c3C[C@@H]2C1=O
not listed: [3] | [5] | [7] | [8] | [15] | [19]
inactive: all other assays above

COc1cc(Nc2c(C#N)cnc3cc(OCCCN4CCN(C)CC4)c(OC)cc23)c(Cl)cc1Cl
inactive: [15] | [17] | [6]
active: [7] 13.3 µM | [2] 18.8 µM | [3] 26.6 µM | [13] 13.3 µM | [16] 26.6 µM

O=C1NCCN1CCO
not listed: [4] | [5] | [8] | [12] | [15] | [18] | [19]
inactive: all other assays above
